The results in this text go back to PubChem BioAssay (NCATS).

Assay [1] can be described thus: NS1 protein of Zika virus - qHTS assay to identify small molecule inhibitors in human HEK 293 cells (AID 1347053). Note: nearly all actives have a fitted effect of over 55% in size. Note: potency is the fitted concentration of half-maximal effect. An outline of the steps:
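Inhibition of NS1 expression was scored in HEK 293 cells given compound 1 h ahead of MR766 virus (MOI = 0.5). Following 24 h at 37 C, two anti-NS1 antibodies generated a TR-FRET signal, scaled between uninfected and infected controls.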
For orientation: qHTS replaces the single test concentration by a dilution series.

Assay [2] can be described thus: qHTS of pediatric cancer cell lines to identify multiple opportunities for drug repurposing: Primary screen for TC32 cells (AID 1347089). Note: nearly all actives have a fitted effect of over 60% in size. An outline of the steps: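 qHTS, TC32, 48 h drug treatment, CellTiter-Glo luminescence as a proxy for metabolically active cells; primary top concentration 46 µM (MIPE 11-pt, NPC 8-pt); confirmatory 11-pt.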
A short description of assay [3]: qHTS of pediatric cancer cell lines to identify multiple opportunities for drug repurposing: Primary screen for SJ-GBM2 cells (AID 1347091). Note: potency is the fitted concentration of half-maximal effect. Summed up:
(§1)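 Cell viability, CellTiter-Glo luminescence; 500-1,000 cells/well, 8- or 11-point titration, 48 h compound exposure at 37 degrees C, 5% CO2. Controls: DMSO neutral, bortezomib 2.3 µM final as positive.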

The nature of assay [4]: qHTS of pediatric cancer cell lines to identify multiple opportunities for drug repurposing: Primary screen for DAOY cells (AID 1347090). Note: nearly all actives have a fitted effect of over 55% in size. Note: potency is the fitted concentration of half-maximal effect. Summed up: as §1
Assay [5] can be described thus: qHTS of pediatric cancer cell lines to identify multiple opportunities for drug repurposing: Primary screen for A673 cells (AID 1347092). Note: potency is the fitted concentration of half-maximal effect; nearly all actives have a fitted effect of over 45% in size. An outline of the steps:
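Luminescence from CellTiter-Glo, taken after 15 min at room temperature, served as the proxy for metabolically active cells following 48 h treatment. Both potency and efficacy were taken from curves fitted to the titration data.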

The nature of assay [6]: qHTS of pediatric cancer cell lines to identify multiple opportunities for drug repurposing: Primary screen for SK-N-MC cells (AID 1347093). Note: potency is the fitted concentration of half-maximal effect. Summed up: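 Metabolically active cells were quantified by ATP-dependent luminescence (CellTiter-Glo, 15 min at room temperature) following 48 h treatment. Cells had been plated at 500-1,000 per well and settled for 5 h beforehand.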

Results filed as inconclusive are left out. Active and inactive are the calls of the source. Calls come from the whole dose curve; as a rule, active = well fitted curve in the direction sought with a large enough effect; inconclusive = small, poorly fitted or top-dose-only effect, or another doubt; inactive = no such curve, though single readings can be large; an effect the other way counts as inactive or inconclusive.

As to `CC(C)C(=O)Nc1ncc(-c2cc(C(F)F)nn2-c2c(Cl)cccc2Cl)s1`, the Potency was 13.2 µM (active) in assay [1] and 20.9 µM (active) in assay [3]. The Potency entry in assay [2] was “inactive”.

For the molecule `Cc1ccc(C(=O)Nc2cccc(C(F)(F)F)c2)cc1Nc1nc(-c2cccnc2)nc2c1cnn2C`, the Potency was 14.8 µM (active) in assay [1]; 14.8 µM (active) in assay [4]; 7.43 µM (active) in assay [3]; 9.35 µM (active) in assay [5]; 9.35 µM (active) in assay [6]. Moreover, the Potency entry in assay [2] is “inactive”.

Regarding `CCCCCCCCCCCC1=C(O)C(=O)C=C(O)C1=O`, the Potency entry in assay [1] and in assay [2] was “inactive” each time. Further, the results for the Potency in assay [4], in assay [3] and in assay [6] were 0.935 µM (active), 0.0332 µM (active) and 0.0935 µM (active), respectively.

As to `NC[C@@H]1O[C@@H](O[C@H]2[C@@H](O)[C@H](O[C@@H]3[C@@H](O)[C@@H](N)C[C@H](N)[C@H]3O[C@H]3O[C@H](CN)[C@@H](O)[C@@H](O)[C@H]3N)O[C@H]2CO)[C@H](N)[C@@H](O)[C@@H]1O`, the Potency entry in assay [1], in assay [2], in assay [4], in assay [3] and in assay [6] was “inactive” in each case.

Regarding `CC(=O)OC1C(C)OC(Oc2c(-c3ccc(O)cc3)oc3cc(O)cc(O)c3c2=O)C(O)C1OC(C)=O` (stereo unspecified), the Potency result in assay [1], in assay [2] and in assay [4] was “inactive” in each case. The Potency in assay [5] is 11.8 µM (active).

Consider `CC=CC[C@@H](C)C(=O)[C@H]1C(=O)N[C@@H](C(C)C)C(=O)N(C)CC(=O)N(C)[C@@H](CC(C)C)C(=O)N[C@@H](C(C)C)C(=O)N(C)[C@@H](CC(C)C)C(=O)N[C@@H](C)C(=O)N[C@H](C)C(=O)N(C)[C@@H](CC(C)C)C(=O)N(C)[C@@H](CC(C)C)C(=O)N(C)[C@@H](C(C)C)C(=O)N1C`, for which the Potency entry in assay [1] and in assay [2] was “inactive” throughout. Also, in assay [3], the Potency is 18.7 µM (active).

With `CC1(C)O[C@H]2C[C@@H]3[C@H]4CCC5=CC(=O)C=C[C@]5(C)[C@@]4(F)[C@@H](O)C[C@]3(C)[C@]2(C(=O)CO)O1`, the Potency entry in assay [1], in assay [2] and in assay [4] was “inactive” each time. Further, the figures for the Potency in assay [5] and in assay [6] were 3.72 µM (active) and 8.33 µM (active), respectively.
